# Compounds with a hit are over-represented: about 2.6% of the library has one in this group of screens.
# ClpP mod: qHTS Assay for Activators of ClpP; Potency, µM (top dose mostly 57.5 µM), for inactives: top-dose activity change, negative = active; purified B. subtilis ClpP, FRET peptide cleavage, 20 min; AID 651965, 2013; ATP-dependent Clp protease proteolytic subunit (Bacillus subtilis (strain 168)), P80244; hit rate 1.9% among 340,000; active = well fitted falling curve with a large enough effect; inconclusive = small, poorly fitted or top-dose-only effect; inactive = no such curve, though single readings can be large or run the other way; also: potency is read from the fitted curve at half-maximal effect; the source files actives as falling curves though it sought activators and does not explain the sign; nearly all actives have a fitted effect of over 65% in size
#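 Purified B. subtilis ClpP, 10 microg/mL final in Tris/HCl pH8 with KCl, BSA, glycerol and Tween-20, cleaved an Abz/nitrotyrosine-quenched decapeptide. Fluorescence (ex 320, em 430) was read at 0 and 20 min at room temperature. Delta was normalized to 5.8 microM ADEP and DMSO/no-enzyme controls.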
# TRPV1 ag: HTS Assay for Compounds that Act as Agonists of the Vanilloid Receptor 1; TRPV1-expressing cells, Fluo-8 calcium influx, agonist mode; AID 540275, 2011; hit rate 0.19% among 320,000; activation, % at 8.33 µM; in the data active = activation above about 80%; inconclusive = between about 30% and that limit; also: 0% is about no effect
#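 TRPV1-expressing cells were cultured overnight at 35.5C and loaded with Fluo-8 calcium dye for 40 to 90 min at room temperature. After a 10 s baseline, compound was added and calcium influx was read kinetically for 3 min (ex 480/em 520 nm).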
# KCNH2 3.1 block: qHTS for Inhibitors of KCHN2 3.1: Mutant qHTS. Potassium voltage-gated channel subfamily H member 2, brain isoform KCNH2 3.1 (human). U2OS KCNH2 3.1, thallium flux FluxOr; active compounds read low. activity change, % (tested at about 1.8 µM). hit rate 0.95% among 340,000;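 active = maximum activity change below -70%; inconclusive = maximum activity change from -70% to -50%; inactive = maximum activity change above -50%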;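 also: thallium influx rate constant from kinetic fluorescence after stimulation buffer; % is scaled to controls: 0 for no effect and ±100 for the full control effect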
#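 FluxOr-based Tl+ influx in U2OS cells transduced with KCNH2 3.1 virus; rate constants normalized to DMSO controls.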
# hERG WT inh: qHTS for Inhibitors of KCHN2 3.1: Wildtype qHTS; Voltage-gated inwardly rectifying potassium channel KCNH2 (Homo sapiens), Q12809; U2OS, BacMam KCNH2, thallium flux FluxOr; active compounds read low; activity change, % at 1.84 µM; hit rate 0.37% among 340,000; AID 720551, 2013;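 active = maximum activity change below -70%; inconclusive = maximum activity change between -70% and -50%; inactive = maximum activity change above -50%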; also: % is scaled to controls: 0 for no effect and ±100 for the full control effect
# Target sequence (Q12809 whole entry, looked up): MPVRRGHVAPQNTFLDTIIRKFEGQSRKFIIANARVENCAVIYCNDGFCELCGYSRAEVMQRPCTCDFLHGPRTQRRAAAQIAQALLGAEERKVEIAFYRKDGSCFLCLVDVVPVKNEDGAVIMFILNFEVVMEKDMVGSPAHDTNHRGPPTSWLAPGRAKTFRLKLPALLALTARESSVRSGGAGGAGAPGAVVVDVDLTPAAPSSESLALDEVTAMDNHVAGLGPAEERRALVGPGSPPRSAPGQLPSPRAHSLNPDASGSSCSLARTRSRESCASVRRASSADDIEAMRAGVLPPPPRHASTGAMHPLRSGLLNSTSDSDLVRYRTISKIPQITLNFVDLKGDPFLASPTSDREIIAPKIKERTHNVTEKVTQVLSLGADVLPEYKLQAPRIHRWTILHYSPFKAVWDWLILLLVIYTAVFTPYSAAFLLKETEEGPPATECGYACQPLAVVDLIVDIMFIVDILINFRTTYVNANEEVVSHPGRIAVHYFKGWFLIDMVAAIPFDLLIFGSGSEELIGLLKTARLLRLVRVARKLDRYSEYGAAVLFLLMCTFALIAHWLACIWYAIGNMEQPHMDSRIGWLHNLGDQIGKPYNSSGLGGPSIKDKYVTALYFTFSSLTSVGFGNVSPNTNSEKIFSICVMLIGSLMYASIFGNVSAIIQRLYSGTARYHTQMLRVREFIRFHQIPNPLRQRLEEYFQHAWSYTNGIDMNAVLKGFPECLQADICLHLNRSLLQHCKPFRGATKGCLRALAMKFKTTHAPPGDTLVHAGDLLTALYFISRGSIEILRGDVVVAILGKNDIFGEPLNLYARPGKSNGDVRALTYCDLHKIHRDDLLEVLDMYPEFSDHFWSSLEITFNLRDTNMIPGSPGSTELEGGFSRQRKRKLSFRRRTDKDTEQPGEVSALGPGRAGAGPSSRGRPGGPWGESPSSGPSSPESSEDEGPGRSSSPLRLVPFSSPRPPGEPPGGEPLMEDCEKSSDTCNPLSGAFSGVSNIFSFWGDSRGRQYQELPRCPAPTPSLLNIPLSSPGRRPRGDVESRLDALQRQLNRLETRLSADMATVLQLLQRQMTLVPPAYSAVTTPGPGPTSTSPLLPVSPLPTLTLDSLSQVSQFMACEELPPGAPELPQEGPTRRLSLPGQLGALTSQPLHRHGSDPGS
#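 U2OS cells were transduced with wild-type KCNH2 virus (2.03 x 10^8 / mL) for 4 h at room temperature, then cultured overnight at 37 C. Thallium flux was read with FluxOr dye. Rate constants were normalized to DMSO controls.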
# TRPV1 potentiator: HTS Assay for Compounds that Act as Potentiators of the Vanilloid Receptor 1 | Transient receptor potential cation channel subfamily V member 1 (Homo sapiens), Q8NER1 | hit rate 0.02% among 320,000 | TRPV1-expressing cells, Fluo-8 calcium influx, capsaicin EC20 potentiation | potentiation, % at 8.33 µM | AID 540277, 2011; in the data active = potentiation above about 80%; inconclusive = between about 30% and that limit; also: 0% is about no effect
#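 Cells expressing TRPV1 were dye-loaded with Fluo-8 and read kinetically: 10 s baseline, 3 min after compound (agonist portion), then 2 min after EC20 capsaicin (allosteric enhancer portion). Calcium-bound dye fluorescence at 480/520 nm.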
# p53 reactivator: qHTS assay for re-activators of p53 using a Luc reporter; H1299 p53-A138V BP100-luciferase reporter, luminescence, 24 h; Potency, µM (highest dose often 92.2 µM), without a hit: at the top dose activity change, positive = activation, most hits filed as activators; hit rate 0.063% among 320,000; AID 504706, 2011; active = well fitted activation curve with a large enough effect; inconclusive = small, poorly fitted or top-dose-only effect; inactive = no such curve, though single readings can be large or run the other way; also: potency is read from the fitted curve at half-maximal effect; % of control where 0% means no effect; nearly all actives have a fitted effect of over 45% in size
#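 H1299 (p53-null), stable ts p53-A138V + BP100-Luc; 1000 cells/well, Opti-MEM/10% FBS; cpd 4 pt, 1:5; 24 h, 37 deg C, 5% CO2; detection reagent 10 min RT; luminescence.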
# * marks the source's active call; other numbers are inactive results; ? = inconclusive; / = not tested or not shown; ! = not active in a repeat.
SMILES,ClpP mod,TRPV1 ag,KCNH2 3.1 block,hERG WT inh,TRPV1 potentiator,p53 reactivator
CCN(Cc1ccccc1)c1ccc(/C=N/N=C(N)N)cc1,25.1µM*,-1.7,-23.4,34.4,-7.1,-5.2%
O=C(CCc1nnc(CCCc2ccccc2)o1)NCCc1ccccc1,/,-1.1,4.2,6.4,-8.4,4.4%
O=C(NCCCCNC(=O)c1ccc(F)cc1)c1ccc(F)cc1,0.6%,-0.5,5.0,-1.5,1.7,-1.6%
CC(C)CCC(C(=O)O)C(C)CC(=O)NC1CCCCC1 (stereo not drawn),0.1%,0.2,-0.5,14.2,4.3,-10.1%
CCOc1cccc(CN2CCC(n3nccc3NC(=O)c3ccc4c(c3)OCO4)CC2)c1,0.6%,2.3,-5.3,18.7,-8.8,16.7%
CCOc1ccc(CN(C)CC(=O)c2c(N)n(Cc3ccccc3)c(=O)n(CC)c2=O)cc1OC,1.1%,-1.1,-101.0*,-117.3*,-5.2,/
C1=CN2CC=Cc3cc(/C=C/c4ccnc5ccccc45)cc(c32)C1,-16.9%,/,/,/,/,/
CN(C)CCNC(=O)/C(=C/c1ccc(-c2ccc(Cl)cc2)o1)NC(=O)c1ccccc1,15.8µM*,5.2,-91.2*,-6.6,3.3,-18.5%
CC1(C)CC(=O)C2=C(C1)Nc1cc3c(cc1C2c1ccc(F)cc1)OCO3 (stereo not drawn),31.6µM*,28.3,-11.0,1.3,-20.3,20.4%
Cc1ccc(C)c(NC(=O)C2CCCN2/C=C/C(=O)C(F)(F)F)c1 (stereo not drawn),?,3.4,-118.9*,-0.6,-11.7,8.2%
Fc1ccc(Br)cc1C1C=C(c2ccc(Br)cc2)Nc2ncnn21 (stereo not drawn),-22.3%,-1.7,16.5,-9.2,2.0,0.5%
CCn1c(=O)c(C(=O)CN(C)Cc2ccc(F)cc2)c(N)n(Cc2ccccc2)c1=O,/,-0.2,-84.3*,-10.1,0.5,9.5%
Cc1ccc(C(=O)Nc2sc3c(c2C(=O)O)CCCCC3)o1,-9.1%,2.9,8.6,1.2,0.5,5.9%
C[N+]1(CC(=O)c2ccc(I)cc2)CCCc2ccccc21 (stereo not drawn),-2.3%,/,/,/,/,/
COc1cccc(CN(C)C(=O)c2cccc(S(=O)(=O)N3CCN(c4ccc(F)cc4)CC3)c2)c1OC,/,12.9,-159.0*,0.3,0.1,-6.0%
CCc1ccc(-n2nc(CO)c(C(=O)NCc3ccccn3)n2)cc1,14.1µM*,/,/,/,/,/
CN1C(=O)/C(=C\c2ccccc2F)Sc2ccc(C(=O)NC3CCN(Cc4ccccc4)CC3)cc21,-7.1%,2.8,-80.6*,-83.2*,6.0,2.6%
Cc1cccc(-n2c(N)cc(=O)nc2SCC(=O)Nc2ccccc2)c1,-2.2%,0.2,-178.9*,-143.7*,16.8,-2.4%
Cc1ccc(C(C)C)c(OCC(O)CN2CCN(c3ccccc3F)CC2)c1 (stereo not drawn),1.0%,/,/,/,/,/
COc1ccc(OC)c(CN2CCN(C(=O)c3cc(S(=O)(=O)N4CCOCC4)ccc3C)CC2)c1,-1.3%,/,-3.1,8.4,/,/
CCN(CC)c1ccc(S(=O)(=O)N2CCOCC2)cc1NC(=O)CNCc1cccc(Cl)c1,-11.7%,/,-5.9,4.6,/,/
Cc1ccc(CC(=O)Nc2ccc(S(=O)(=O)Nc3ncccn3)cc2)cc1,/,-0.9,21.1,-4.2,15.9,10.7%
COc1ccc2nc(/C=N/NC(=O)[C@H](CCSC)NC(=O)OC(C)(C)C)ccc2c1,8.91µM*,-2.4,-27.4,-45.2,-4.8,-8.6%
COc1ccc(N2CCN(C(=O)C(=O)c3cccc([N+](=O)[O-])c3)CC2)cc1,-1.4%,/,/,/,/,/
CCCCN(CCCC)c1cc(C)nc(-c2ccccc2O)n1,31.6µM*,22.7,5.2,-23.5,-8.9,-1.5%
SMILES,ClpP mod,TRPV1 ag,KCNH2 3.1 block,hERG WT inh,TRPV1 potentiator,p53 reactivator
CCCCN(CCCC)CCCNC(=O)C12CN(Cc3ccccc3)CC1C(c1cccc([N+](=O)[O-])c1)=NO2 (stereo not drawn),3.0%,1.3,-86.7*,-75.6*,22.0,6.5%
CS(=O)(=O)c1ccc(C(=O)OCC(=O)NCC2CCCO2)cc1[N+](=O)[O-] (stereo not drawn),-2.9%,/,/,/,/,/
O=C(O)CCCCCNC(=O)c1cccc(Br)c1,3.2%,2.4,-3.2,3.1,-12.2,2.7%
COCCCNC(=O)c1c[nH]c2ccc(S(=O)(=O)N3CCC4(CC3)OCCO4)cc2c1=O,/,0.6,-2.1,-5.1,2.9,-2.1%
CCN1CCC(NC(=O)Nc2ccccc2C(=O)OC)CC1,?,2.6,13.2,/,?,2.1%
O=C(O)CSc1nnc(-c2cc3ccccc3o2)n1-c1ccccc1,22.4µM*,0.8,-15.3,-10.9,?,26.5%
CCc1nc2ccc(C(=O)NCc3ccccc3OC)cn2c1N(CC)CCOC,1.0%,/,/,/,/,/
Nc1nonc1-n1nnc(C(=O)N/N=C/c2ccc(OCc3ccccc3F)cc2)c1CN1CCCCC1,11.6%,-1.1,-100.0*,2.0,-6.3,?
O=C(c1ccc(S(=O)(=O)N2CCCCCC2)cc1)N1CCC(CN2C(=O)c3cccc4cccc(c34)C2=O)CC1,28.2µM*,?,-13.0,-10.2,-23.7,4.1%
CCOC(=O)C1CCCN(CC(=O)Nc2c(C(=O)OC)[nH]c3ccc(Cl)cc23)C1 (stereo not drawn),-20.8%,?,-28.6,1.9,10.6,-2.4%
CCN(CC)CCCN(C(=O)c1ccco1)c1nc(-c2ccc(Cl)cc2)cs1,/,9.1,-80.0*,-42.4,-3.2,/
O=C(CN(c1ccc2c(c1)OCCO2)S(=O)(=O)c1ccccc1)N1CCN(Cc2ccccc2)CC1,31.6µM*,0.2,23.9,23.2,-3.9,-1.4%
COc1ccccc1-c1cc2ccccc2[nH]1,39.8µM*,-0.2,-22.3,-9.2,?,?
CCCC(=O)Nc1ccc(-c2nc3cc(C)ccc3o2)cc1,39.8µM*,2.3,2.7,-6.7,1.7,?
Cc1ccc(-n2c(SCC(=O)NCc3ccc(F)cc3)nc3c([nH]c4ccccc43)c2=O)cc1,31.6µM*,/,/,/,/,/

# Compound activity (PubChem BioAssay)
